This passage reports Inhibition results from ChEMBL document CHEMBL1157539, “Thousands of chemical starting points for antimalarial lead identification” (Nature, 2010).

This assay relates to HepG2. As to the kind of experiment: GSK_TCMDC: Percent inhibition of human HepG2 cell line. Test compounds present at 10uM. It counts as functional.
As usually defined, the Inhibition is the share of the control response that was lost under treatment. As for `CCN(CC)CCN(Cc1ccc(-c2ccc(C(F)(F)F)cc2)nc1)C(=O)Cn1cc(Cc2cnn(C)c2)c(=O)n2nc(-c3ccccc3)cc12.O=C(O)C(O)C(O)C(=O)O`, the Inhibition turned out to be 35%.

On to `CC(C)c1cc2c(ccc3nc(N)nc(N)c32)[nH]1`, for which the Inhibition worked out at 49%.

`Cc1cc(Nc2nc(Nc3cccc(Cl)c3)nc3ccccc23)n[nH]1`: the Inhibition was 9%.

As for `Cc1cc(CNC(c2ccccc2)C2CCC2)cc(C)c1O` (centres undefined), the Inhibition was found to be 78%.
